Test results taken from PubChem BioAssay (NCI).
About 79,000 compounds went through this panel and 15% of them were active in at least one assay; those are over-represented in the sample as a whole. Calls of active or inactive are those of the source. No stated cut-off is given here; in the data, active means growth inhibition above about 70%; inactive means the rest.

What was measured:
[1] = NCI Yeast Anticancer Drug Screen. Data for the rad52 strain (AID 147);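 further: 0% = growth of vehicle-treated control cultures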; details: S. cerevisiae rad52 mutant growth inhibition, hits give high values
Method in brief: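 Growth of repair-deficient yeast cells was compared between compound-treated and vehicle-treated cultures to give percent inhibition.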

[2] = NCI Yeast Anticancer Drug Screen. Data for the wt1 strain (AID 149);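 further: 0% = growth of vehicle-treated wt1 cultures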; details: S. cerevisiae wt1 strain (SPY 50644) growth inhibition, hits give high values
Method in brief: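 Growth inhibition read against vehicle controls after compound exposure of the wt1 yeast strain.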

[3] = NCI Yeast Anticancer Drug Screen. Data for the mgt1 strain (AID 153); details: S. cerevisiae mgt1 mutant growth inhibition, hits give high values
Method in brief: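 Compounds were applied to mgt1 mutant yeast, and growth was then compared against vehicle-treated control cultures to give percent inhibition.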

[4] = NCI Yeast Anticancer Drug Screen. Data for the rad50 strain (AID 155);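 further: 0% = growth of vehicle-only cultures of the same strain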; details: S. cerevisiae rad50 strain growth inhibition, hits give high values
Method in brief: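 Readout: growth inhibition relative to vehicle-treated cultures. Compound exposure was carried out in a genetically defined yeast strain deficient in DNA damage repair.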

[5] = NCI Yeast Anticancer Drug Screen. Data for the mec2-1 strain (AID 157); details: S. cerevisiae mec2-1 strain, hits give high values
Method in brief: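 Compounds were applied to mec2-1 yeast cells. Their growth was then compared with that of vehicle-treated cultures to give growth inhibition.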

[6] = NCI Yeast Anticancer Drug Screen. Data for the rad14 strain (AID 159);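 further: 0% = growth of vehicle-treated control cultures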; details: S. cerevisiae rad14 strain growth inhibition, hits give high values
Method in brief: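 Growth inhibition vs vehicle controls; genetically altered yeast strain (DNA damage repair defect) treated with test compounds.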

[7] = NCI Yeast Anticancer Drug Screen. Data for the sgs1 mgt1 strain (AID 161);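 further: 0% = growth of cultures given vehicle only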; details: S. cerevisiae sgs1 mgt1 strain, hits give high values
Method in brief: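 Percent growth inhibition was derived by comparing compound-exposed mutant yeast with vehicle-exposed cultures. The strain carries alterations in DNA damage repair.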

[8] = NCI Yeast Anticancer Drug Screen. Data for the CLN2oe strain (AID 163);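 further: 0% = growth of vehicle-only control cultures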; details: S. cerevisiae CLN2oe strain, hits give high values
Method in brief: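 Cells of an engineered yeast line with disturbed cell-cycle regulation are treated with compound. Inhibition of growth is then calculated relative to the vehicle-treated reference.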

[9] = NCI Yeast Anticancer Drug Screen. Data for the cln2 rad14 strain (AID 165);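 further: 0% = growth equal to vehicle treated cultures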; details: S. cerevisiae cln2 rad14 strain, hits give high values
Method in brief: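 Strain: cln2 rad14 yeast, altered in cell cycle control and DNA damage repair. Read-out: growth inhibition vs vehicle.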

[10] = NCI Yeast Anticancer Drug Screen. Data for the bub3 strain (AID 167); details: S. cerevisiae bub3 mutant strain, hits give high values
Method in brief: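 Readout: yeast growth inhibition, expressed relative to vehicle-only wells. The test organism is a mutant strain from a panel with lesions in DNA repair or checkpoint genes.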

[11] = NCI Yeast Anticancer Drug Screen. Data for the wt2 strain (AID 169);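 further: 0% = growth of vehicle-treated yeast cultures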; details: S. cerevisiae wt2 strain growth inhibition, hits give high values
Method in brief: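 Growth of compound-treated yeast is measured and expressed as inhibition relative to vehicle-only controls.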

[12] = NCI Yeast Anticancer Drug Screen. Data for the mlh1 strain (AID 171);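 further: 0% = growth of vehicle-treated control cultures of the same strain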; details: S. cerevisiae mlh1 strain growth inhibition, hits give high values
Method in brief: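 Test agents were incubated with yeast bearing a defined DNA damage repair or cell cycle control alteration; values are growth inhibition normalised to vehicle-treated cultures.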

[13] = NCI Yeast Anticancer Drug Screen. Data for the mlh1 rad18 strain (AID 175); details: S. cerevisiae mlh1 rad18 strain growth inhibition, hits give high values
Method in brief: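 A repair-deficient yeast strain is exposed to test compound, and growth is scored relative to vehicle-treated controls.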

[14] = NCI Yeast Anticancer Drug Screen. Data for the rad18 strain (AID 177); details: S. cerevisiae rad18 mutant growth inhibition, hits give high values
Method in brief: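 DNA-repair-defective yeast; compound treatment; growth inhibition scored against vehicle.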

[15] = at 5.0 µM (retest, dose inferred, filed as 0.5)
[16] = at 50.0 µM (retest, dose inferred, filed as 5.0)

Measured: growth inhibition

C/C(=N\NC(=S)N1CCCCC1)c1cccc(C)n1
active: [1]; at 3.7 µM 91% | [1]; at 11.0 µM 97% | [1]; at 33.0 µM 99% | [1]; at 100.0 µM 99% | [2]; at 3.7 µM 95% | [2]; at 11.0 µM 98% | [2]; at 33.0 µM 99% | [2]; at 100.0 µM 99% | [3]; at 3.7 µM 94% | [3]; at 11.0 µM 99% | [3]; at 33.0 µM 99% | [3]; at 100.0 µM 98% | [4]; at 3.7 µM 94% | [4]; [15] 89% | [4]; at 11.0 µM 98% | [4]; at 33.0 µM 98% | [4]; [16] 100% | [4]; at 50.0 µM 89.7% | [4]; at 100.0 µM 98% | [5]; at 3.7 µM 92% | [5]; [15] 86% | [5]; at 11.0 µM 96% | [5]; at 33.0 µM 99% | [5]; [16] 100% | [5]; at 50.0 µM 92.2% | [5]; at 100.0 µM 99% | [6]; at 3.7 µM 97% | [6]; at 11.0 µM 99% | [6]; at 33.0 µM 100% | [6]; at 100.0 µM 99% | [7]; [15] 81% | [7]; [16] 99% | [7]; at 50.0 µM 85.8% | [8]; at 3.7 µM 94% | [8]; at 11.0 µM 99% | [8]; at 33.0 µM 100% | [8]; at 100.0 µM 99% | [9]; [15] 93% | [9]; [16] 99% | [9]; at 50.0 µM 90.7% | [10]; at 3.7 µM 87% | [10]; [15] 93% | [10]; at 11.0 µM 99% | [10]; at 33.0 µM 99% | [10]; [16] 99% | [10]; at 50.0 µM 89.2% | [10]; at 100.0 µM 99% | [11]; at 3.7 µM 94% | [11]; at 11.0 µM 97% | [11]; at 33.0 µM 98% | [11]; at 100.0 µM 99% | [12]; at 3.7 µM 92% | [12]; at 11.0 µM 96% | [12]; at 33.0 µM 96% | [12]; at 100.0 µM 96% | [13]; [15] 81% | [13]; [16] 99% | [13]; at 50.0 µM 86.2% | [14]; at 3.7 µM 90% | [14]; at 11.0 µM 98% | [14]; at 33.0 µM 98% | [14]; at 100.0 µM 97%
inactive: [1]; at 1.2 µM -4% | [2]; at 1.2 µM 41% | [3]; at 1.2 µM 49% | [4]; at 1.2 µM 23% | [5]; at 1.2 µM 39% | [6]; at 1.2 µM 45% | [8]; at 1.2 µM 50% | [10]; at 1.2 µM 21% | [11]; at 1.2 µM -10% | [12]; at 1.2 µM 1% | [14]; at 1.2 µM 7%

N#Cc1ccc(C2NN=CC23C(=O)c2ccccc2OC3c2ccccc2)cc1 (stereo unspecified)
active: [4]; at 50.0 µM 73.3% | [5]; [16] 85% | [5]; at 50.0 µM 77% | [7]; [16] 93% | [7]; at 50.0 µM 77.5%
inactive: [1]; at 1.2 µM 2% | [1]; at 3.7 µM 5% | [1]; at 11.0 µM 4% | [1]; at 33.0 µM 3% | [1]; at 100.0 µM 5% | [2]; at 1.2 µM 0% | [2]; at 3.7 µM 0% | [2]; at 11.0 µM -1% | [2]; at 33.0 µM -2% | [2]; at 100.0 µM 2% | [3]; at 1.2 µM -4% | [3]; at 3.7 µM -2% | [3]; at 11.0 µM 5% | [3]; at 33.0 µM -3% | [3]; at 100.0 µM 2% | [4]; at 1.2 µM 2% | [4]; at 3.7 µM 4% | [4]; [15] 10% | [4]; at 11.0 µM -6% | [4]; at 33.0 µM 5% | [4]; [16] 66% | [4]; at 100.0 µM 3% | [5]; at 1.2 µM 2% | [5]; at 3.7 µM -2% | [5]; [15] -19% | [5]; at 11.0 µM -3% | [5]; at 33.0 µM -4% | [5]; at 100.0 µM 1% | [6]; at 1.2 µM 0% | [6]; at 3.7 µM 1% | [6]; at 11.0 µM 5% | [6]; at 33.0 µM 3% | [6]; at 100.0 µM 3% | [7]; [15] -22% | [8]; at 1.2 µM -2% | [8]; at 3.7 µM 2% | [8]; at 11.0 µM 5% | [8]; at 33.0 µM -1% | [8]; at 100.0 µM 5% | [9]; [15] -16% | [9]; [16] 38% | [9]; at 50.0 µM 61% | [10]; at 1.2 µM -7% | [10]; at 3.7 µM 0% | [10]; [15] -28% | [10]; at 11.0 µM 7% | [10]; at 33.0 µM -2% | [10]; [16] 16% | [10]; at 50.0 µM 64% | [10]; at 100.0 µM 0% | [11]; at 1.2 µM 0% | [11]; at 3.7 µM 0% | [11]; at 11.0 µM 2% | [11]; at 33.0 µM 1% | [11]; at 100.0 µM 3% | [12]; at 1.2 µM 0% | [12]; at 3.7 µM -5% | [12]; at 11.0 µM 0% | [12]; at 33.0 µM -2% | [12]; at 100.0 µM 4% | [13]; [15] -14% | [13]; [16] 60% | [13]; at 50.0 µM 56.4% | [14]; at 1.2 µM -3% | [14]; at 3.7 µM -4% | [14]; at 11.0 µM -3% | [14]; at 33.0 µM -16% | [14]; at 100.0 µM -1%
